# Only some compounds are listed: those with a hit (about 15% of all), similar ones and a draw of the others.
# Pf growth 48h = inhibits P. falciparum growth in the first generation, 48 h; P. falciparum luciferase growth in erythrocytes, 48 h; Potency, µM (series often up to 28.7 µM), inactives show top-dose activity change, negative = inhibition, most hits filed as inhibitors; hit rate 5.9% among 310,000; further: potency means the concentration at half of the fitted maximal effect; on the % scale 0 is the no-effect control and ±100 the full control effect
#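 Cell-based growth assay: transgenic P. falciparum expressing firefly luciferase, cultured in red cells within RPMI 1640 containing 0.5% w/v Albumax, 24 mM bicarbonate and gentamycin. A drop in luciferase activity indicates inhibition.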
# HCMV inh = inhibitors of human cytomegalovirus. HFF cells, HCMV-luciferase reporter, 72 h; stronger effect = lower value. hit rate 4.5% among 410,000. activity change, negative = inhibition, % at 57.5 µM; in the data active means activity change below about -60%; inconclusive means no clear call, values can overlap the other calls; inactive means above about -39%; further: on the % scale 0 is the no-effect control and ±100 the full control effect
#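 Cell-based, HFFs, 1000 cells/well, 16 h 37C; cpds in DMSO + HCMV-luc, MOI 1 PFU/cell; 72 h 37C; OneGlo luminescence after 5 min RT; norm. to buffer vs Salinomycin 10uM.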
# Pf growth 96h = P. falciparum growth inhibition at 96 hours; P. falciparum luciferase reporter growth, 96 h; Potency, µM (series often up to 28.7 µM), inactives show top-dose activity change, negative = inhibition, hits mostly inhibitors; hit rate 6.9% among 320,000; AID 504834; further: potency means the concentration at half of the fitted maximal effect; on the % scale 0 is the no-effect control and ±100 the full control effect
#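 Two-generation exposure (96 h) targets delayed-death phenotype. Reporter parasites carrying integrated firefly luciferase, in red cells at 2% hematocrit and 0.05% parasitemia final, kept at 37 C, 5% CO2; luminescence loss indicates inhibition.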
# HCV inhibitor = blocks hepatitis C virus; Huh7.5.1 HCVcc-Cre infection, luciferase reporter, 44 h; Potency, µM (top dose mostly 41.8 µM), for the others: at the highest dose activity change, negative = inhibition, hits mostly inhibitors; hit rate 3.4% among 340,000; AID 651820; further: potency means the concentration at half of the fitted maximal effect; on the % scale 0 is the no-effect control and ±100 the full control effect
#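 Antiviral activity was scored by luciferase reporter output from cells infected with HCVcc-Cre (~0.5 moi) in presence of compound, 44 h infection period, cells seeded 1,000/well 4 h prior.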
# Sm TGR block = S. mansoni TGR enzyme inhibition | purified TGR, DTNB reduction, TNB absorbance 405 nm | Potency, µM (series often up to 114 µM), without a hit: at the top dose activity change, negative = inhibition, actives largely listed as inhibitors | AID 485364 | Q962Y6 | hit rate 3% among 360,000; further: potency means the concentration at half of the fitted maximal effect; on the % scale 0 is the no-effect control and ±100 the full control effect; nearly all actives have a fitted effect of over 60% in size
#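 First, TGR (20 nM dispensed) and NADPH were mixed with compound. Second, a 15 min room-temperature incubation followed. Third, further NADPH and then DTNB were added to start the reaction. Finally, TNB absorbance was monitored kinetically.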
# SARS PLP yeast = blocks SARS-CoV papain-like protease in a yeast assay; S. cerevisiae expressing SARS-CoV PLpro, growth rescue; Potency, µM (series often up to 32.9 µM), without a hit: at the top dose activity, positive = growth rescue, most hits filed as activators; hit rate 0.19% among 330,000; calls by dose curve; further: potency means the concentration at half of the fitted maximal effect; 0% is about no effect; nearly all actives have a fitted effect of over 55% in size
# * marks the source's active call; other numbers are inactive results; ? = inconclusive; . = no result shown; ! = not active in a repeat. Unless noted, the call rests on the fitted dose curve; in most records, active means well fitted curve in the direction sought with a large enough effect; inconclusive means small, poorly fitted or top-dose-only effect, or another doubt; inactive means no such curve, though single readings can be large; an effect the other way counts as inactive or inconclusive.
SMILES,Pf growth 48h,HCMV inh,Pf growth 96h,HCV inhibitor,Sm TGR block,SARS PLP yeast
C[C@@H]1CN([C@H](C)CO)C(=O)c2c(c3ccccc3n2C)-c2ccccc2CO[C@@H]1CN(C)S(=O)(=O)c1cccs1,.,-81*,.,.,.,.
COc1ccc(NC(=O)CN(C)C(=O)c2oc3c(ccc4ccccc43)c2C)cc1,0.19µM*,-19,0.19µM*,?,6%,-4%
COc1ccc(CC(=O)N2CCN(c3ccccc3OC)CC2)cc1OC,6%,68,?,-23%,7%,-4%
Cc1cccc(N(C(=O)Cn2nnc(-c3ccccc3F)n2)C(C(=O)NC(C)(C)C)c2ccncc2)c1 (stereo not given),17%,?,10%,-5%,-5%,1%
Cc1ccc(OCC(=O)Nc2ccc3nn(-c4ccc(C)cc4)nc3c2)cc1,.,96,.,.,0%,.
CCN(CC)CCn1c(=S)[nH]c2cc3c(cc2c1=O)OCO3,43%,41,10µM*,-1%,3%,-14%
COc1ccc(N2CCN(CCNC(=O)c3ccc4c(c3)[nH]c(=S)n3c5ccccc5nc43)CC2)cc1,?,-31,10µM*,-24%,5%,-7%
COc1ccccc1NC(=S)N=Nc1c(O)[nH]c2ccc(Br)cc12,0.93µM*,-67*,1µM*,?,-11%,-3%
CCC(C)CCN1C(N(C)C)=NC[C@@H]1Cc1ccccc1 (stereo not given in full),?,-67*,?,-35%,-1%,5%
Cc1cccc(N2CSC3=C(C#N)C(c4ccc(C)o4)CC(=O)N3C2)c1 (stereo not given),36%,.,10µM*,.,11µM*,4%
COc1cc2c(CCNC(C)=O)c[nH]c2cc1Cl,15%,-92*,12%,20%,-1%,.
CCCCN(CCCC)CC(O)c1cc(Cl)cc2c1-c1ccc(Cl)cc1/C2=C/c1ccc(Cl)cc1 (stereo not given),0.015µM*,.,0.021µM*,.,.,.
O=C(NC(C(=O)N/N=C/c1cccc2ccccc12)c1n[nH]c(=O)c2ccccc12)c1ccccc1 (stereo not given),?,-4,49%,22µM*,-2%,19%
O=C(Nc1nc(-c2ccccc2)cs1)c1cccs1,4%,81,177%,?,-5%,-36%
Cc1ccc(S(=O)(=O)N(C)C)cc1-n1c(SCC(=O)Nc2ccc(F)cc2)nc2ccccc2c1=O,9.3µM*,-19,9.3µM*,?,?,2%
O=C1NC(Cc2ccc(O)cc2)c2nc3ccc(Br)cc3c(=O)n2-c2cc3ccccc3cc21 (stereo not given),.,-94*,.,.,.,.
COc1ccc(NCc2cccn2-c2nnc(N3CCOCC3)s2)cc1OC,.,8,.,.,32µM*,.
Cc1ccc2ncc3c(-c4ccc(F)cc4)nn(-c4cccc(F)c4)c3c2c1,.,12,.,.,-3%,.
COc1ccc(C(OCC(O)CNCCc2ccc(S(N)(=O)=O)cc2)c2ccc(OC)cc2)cc1 (stereo not given),.,-34,12µM*,?,-2%,0%
COc1ccc(Nc2cc3c(cn2)ncn3Cc2ccccc2)c(C)c1,.,-15,.,.,.,.
CCN(CC)CCCC(C)Nc1cc(/C=C/c2ccccc2Cl)nc2cc(Cl)ccc12 (stereo not given),0.48µM*,.,0.6µM*,.,.,.
CCCCN1CC(N2CCCC2)CS1(=O)=O (stereo not given),.,-13,.,.,.,.
CCC(C)C(NC(=O)c1ccccc1NC(=O)c1ccc(C)cc1)C(=O)O (stereo not given),?,13,-3%,16%,9%,0%
Cc1c(-c2ccccc2Cl)nc2ccccc2c1C(=O)O,103%,7,66%,-3%,5%,1%
Cc1nc2ccc(NC(=O)c3ccc(C)c(S(=O)(=O)N4CCOCC4)c3)cc2s1,?,-72*,?,10µM*,-10%,7%
CC(C)=CCCC(C)CN1CCC(n2nccc2NC(=O)c2ccc3c(c2)OCO3)CC1 (stereo not given),10µM*,57,?,?,7%,10%
Cc1cc(S(=O)(=O)Nc2ccc(C(=O)NCc3ccncc3)cc2)ccc1F,?,-17,-1%,-9%,-1%,-1%
N#CC1=C(SCC(=O)Nc2nccs2)NC(=O)CC1c1ccccc1 (stereo not given),.,-18,-13%,13%,3%,-5%
COCCNC(=S)N/N=C(\C)c1ccccc1OC,?,-30,?,15%,?,18%
CC(=O)NC(Cc1ccc(N(CCCl)CCCl)cc1)C(=O)NC(C(=O)O)C(C)C (stereo not given),0%,4,-41%,-11%,.,-2%
